The supplement of paper PMC10849652
About 7,900 targets were measured; listed, in parts, are those with a hit and a random draw of the rest. About 0.6% of all pairs of compound and target were hits.

Assays:
Test in all cases: log2 fold change, soluble protein after heating vs DMSO (PISA); higher = thermal stabilisation; K562 cells, 10 uM, 30 min; active = over 0.2 and 3.5 SD of the protein, either way, in both replicates (recomputed)
[1] = compound: CC[C@@H]1C(=O)N(C)c2cnc(Nc3ccc(C(=O)NC4CCN(C)CC4)cc3OC)nc2N1C1CCCC1
Summary of the method: (§1)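 Soluble protein was quantified by TMTpro 16plex LC-MS/MS after channel sums were equalised. It was obtained as the supernatant after 21,000xg for 90 min from pooled aliquots of K562 cells (2×10^6 cells/mL, 10 μM compound, 30 min) heated for 3 min across 48°C-58°C and extracted in PBS with 0.5% NP-40 at 4°C. Thermal stability values are relative to control samples and come from duplicates. They are given as log2 fold changes.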

[2] = compound: CC[C@@H]1C(=O)N(C)c2cnc(Nc3ccc(C(=O)N[C@H]4CC[C@H](N5CCN(CC6CC6)CC5)CC4)cc3OC)nc2N1C(C)C [volasertib]
Summary of the method: as §1

[3] = compound: CC[C@H](C)N1C=C(C2=C(C=C(C=C21)C3=CN=C(C=C3)N4CCNCC4)C(=O)NCC5=C(C=C(NC5=O)C)C)C
Summary of the method: as §1

[4] = compound: CC[C@H](C)[C@@H](C(=O)N[C@@H]([C@@H](C)O)C(=O)N[C@@H](CC(C)C)C(=O)[C@]1(CO1)C)NC(=O)[C@H]([C@@H](C)CC)N(C)C(=O)C [epoxomicin]
Summary of the method: as §1

[5] = compound: CCn1c(C(=O)N(C2CC2)C2CC2)cc2c3c(ncn3C)c(Nc3cc(C)n(C)n3)nc21
Summary of the method: as §1

[6] = compound: CCn1cc(-c2ccnc3[nH]c(-c4cccc(CN(C)C)c4)cc23)c(-c2ccc(NC(=O)N(C)C)cc2)n1
Summary of the method: as §1

[7] = compound: CN(C)CC(=O)Nc1ccc2[nH]c(=O)c3ccccc3c2c1
Summary of the method: as §1

[8] = compound: CN(CCOC1=CC=C(C=C1)C[C@H]2C(=O)NC(=O)S2)C3=CC=CC=N3 (racemic) [rosiglitazone]
Summary of the method: as §1

[9] = compound: CN1C2=C(C3=C1C(=O)N(N=C3)CC4=CC(=CC=C4)N)SC(=C2)S(=O)C
Summary of the method: as §1

[10] = compound: CN1CCC(CNc2ccc3ncc(-c4cccc(OC(F)(F)F)c4)n3n2)CC1
Summary of the method: as §1

[11] = compound: CN1CCN(CCOc2cc(OC3CCOCC3)c3c(Nc4c(Cl)ccc5c4OCO5)ncnc3c2)CC1 [saracatinib]
Summary of the method: as §1

[12] = compound: CN1CCN(c2nc(C3=C(c4c[nH]c5ccccc45)C(=O)NC3=O)c3ccccc3n2)CC1 [sotrastaurin]
Summary of the method: as §1

[13] = compound: CN1CC[C@H](c2c(O)cc(O)c3c(=O)cc(-c4ccccc4Cl)oc23)[C@H](O)C1 [alvocidib]
Summary of the method: as §1

[14] = compound: CN1CCc2c(c3ccccc3n2Cc2ccc(C(=O)NO)cc2)C1 [Tubastatin A]
Summary of the method: as §1

[15] = compound: CNC(=O)C1=CC=CC=C1NC2=NC(=NC=C2Cl)NC3=C(C=C(C=C3)N4CCOCC4)OC
Summary of the method: as §1

[16] = compound: CNC(=O)c1ccc(Nc2ncc(C(F)(F)F)c(NCc3nccnc3N(C)S(C)(=O)=O)n2)cc1 [defactinib]
Summary of the method: as §1

[17] = compound: CNCc1ccc(-c2[nH]c3cc(F)cc4c3c2CCNC4=O)cc1 [rucaparib]
Summary of the method: as §1

[18] = compound: CNc1nc(-c2ccc3c(N)n[nH]c3c2)cc(N2C[C@@H](C(=O)NC3CCCCC3)CC[C@H]2C)n1
Summary of the method: as §1

[19] = compound: COC(=O)N[C@@H](C)CNc1nccc(-c2cn(C(C)C)nc2-c2cc(Cl)cc(NS(C)(=O)=O)c2F)n1 [encorafenib]
Summary of the method: as §1

[20] = compound: COC(=O)[C@H](CCSC)NC(=O)C1=C(C=C(C=C1)NC[C@H](CS)N)C2=CC=CC=C2
Summary of the method: as §1

Measured: log2 fold change

ACAD9 (UniProt Q9H845)
inactive: [1] 0.03 | [2] 0.024 | [3] -0.039 | [4] 0.015 | [5] 0.006 | [6] 0.014 | [7] 0.022 | [8] -0.016 | [9] -0.032 | [10] -0.002 | [11] 0.008 | [12] 0.004 | [13] -0.012 | [14] -0.041 | [15] -0.001 | [16] -0.026 | [17] -0.038 | [18] -0.025 | [19] -0.004 | [20] -0.015

ATG4B isoform 2 (UniProt Q9Y4P1)
inactive: [1] -0.007 | [2] -0.441 | [3] 0.16 | [4] -0.013 | [5] 0.011 | [6] 0.039 | [7] 0.08 | [8] 0.136 | [9] 0.1 | [10] -0.302 | [11] -0.186 | [12] -0.297 | [13] -0.19 | [14] 0.02 | [15] 0.027 | [16] -0.263 | [17] -0.02 | [18] 0.004 | [19] -0.003 | [20] -0.04

ACBD6 (UniProt Q9BR61)
Chain of UniProt Q9BR61 (Q9BR61 whole entry, looked up): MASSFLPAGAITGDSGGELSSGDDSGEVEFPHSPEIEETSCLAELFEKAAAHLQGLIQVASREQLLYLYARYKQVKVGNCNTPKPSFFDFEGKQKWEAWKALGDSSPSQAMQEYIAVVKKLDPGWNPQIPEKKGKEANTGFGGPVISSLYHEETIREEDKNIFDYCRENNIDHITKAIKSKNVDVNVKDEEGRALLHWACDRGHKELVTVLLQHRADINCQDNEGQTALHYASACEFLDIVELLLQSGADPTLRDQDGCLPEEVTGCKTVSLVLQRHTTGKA
active: [2] -0.473
inactive: [1] -0.032 | [3] 0.103 | [4] 0.05 | [5] 0.01 | [6] -0.11 | [7] 0.141 | [8] 0.363 | [9] -0.099 | [10] 0.046 | [11] -0.129 | [12] -0.115 | [13] -0.076 | [14] 0.196 | [15] 0.067 | [16] -0.112 | [17] -0.061 | [18] 0.006 | [19] 0.098 | [20] -0.047

ATP11A (UniProt P98196)
inactive: [1] 0.266 | [2] 0.058 | [3] -0.094 | [4] 0.001 | [5] 0.026 | [6] -0.022 | [7] 0.031 | [8] 0.045 | [9] -0.083 | [10] 0.084 | [11] 0.082 | [12] 0.094 | [13] 0.059 | [14] 0.007 | [15] -0.002 | [16] -0.093 | [17] 0.192 | [18] 0.044 | [19] 0.008 | [20] 0.017

ATP9B (UniProt O43861)
inactive: [1] -0.002 | [2] -0.15 | [3] -0.125 | [4] 0.055 | [5] -0.204 | [6] -0.023 | [7] 0.013 | [8] 0.08 | [9] 0.013 | [10] -0.109 | [11] 0.13 | [12] -0.185 | [13] 0.008 | [14] -0.055 | [15] -0.02 | [16] -0.025 | [17] 0.081 | [18] -0.027 | [19] 0.058 | [20] 0.06

ALKBH5 (UniProt Q6P6C2)
Chain of UniProt Q6P6C2 (Q6P6C2 whole entry, looked up): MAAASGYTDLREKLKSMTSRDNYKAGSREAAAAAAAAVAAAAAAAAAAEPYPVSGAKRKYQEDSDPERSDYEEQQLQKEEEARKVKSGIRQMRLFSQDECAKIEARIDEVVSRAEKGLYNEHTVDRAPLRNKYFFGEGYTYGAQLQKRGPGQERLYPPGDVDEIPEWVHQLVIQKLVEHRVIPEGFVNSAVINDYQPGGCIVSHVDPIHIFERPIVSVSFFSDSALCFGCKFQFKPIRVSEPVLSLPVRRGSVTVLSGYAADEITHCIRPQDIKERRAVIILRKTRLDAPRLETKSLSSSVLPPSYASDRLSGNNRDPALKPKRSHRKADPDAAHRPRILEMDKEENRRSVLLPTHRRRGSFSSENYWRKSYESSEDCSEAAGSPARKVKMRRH
inactive: [1] 0.08 | [2] 0.109 | [3] 0.01 | [4] -0.033 | [5] -0.112 | [6] -0.058 | [7] -0.058 | [8] -0.015 | [9] -0.011 | [10] 0.041 | [11] -0.006 | [12] -0.044 | [13] 0.092 | [14] 0.118 | [15] -0.185 | [16] 0.021 | [17] 0.11 | [18] 0.035 | [19] -0.048 | [20] 0.003

BMP2K (UniProt Q9NSY1)
Chain of UniProt Q9NSY1 (Q9NSY1 whole entry, looked up): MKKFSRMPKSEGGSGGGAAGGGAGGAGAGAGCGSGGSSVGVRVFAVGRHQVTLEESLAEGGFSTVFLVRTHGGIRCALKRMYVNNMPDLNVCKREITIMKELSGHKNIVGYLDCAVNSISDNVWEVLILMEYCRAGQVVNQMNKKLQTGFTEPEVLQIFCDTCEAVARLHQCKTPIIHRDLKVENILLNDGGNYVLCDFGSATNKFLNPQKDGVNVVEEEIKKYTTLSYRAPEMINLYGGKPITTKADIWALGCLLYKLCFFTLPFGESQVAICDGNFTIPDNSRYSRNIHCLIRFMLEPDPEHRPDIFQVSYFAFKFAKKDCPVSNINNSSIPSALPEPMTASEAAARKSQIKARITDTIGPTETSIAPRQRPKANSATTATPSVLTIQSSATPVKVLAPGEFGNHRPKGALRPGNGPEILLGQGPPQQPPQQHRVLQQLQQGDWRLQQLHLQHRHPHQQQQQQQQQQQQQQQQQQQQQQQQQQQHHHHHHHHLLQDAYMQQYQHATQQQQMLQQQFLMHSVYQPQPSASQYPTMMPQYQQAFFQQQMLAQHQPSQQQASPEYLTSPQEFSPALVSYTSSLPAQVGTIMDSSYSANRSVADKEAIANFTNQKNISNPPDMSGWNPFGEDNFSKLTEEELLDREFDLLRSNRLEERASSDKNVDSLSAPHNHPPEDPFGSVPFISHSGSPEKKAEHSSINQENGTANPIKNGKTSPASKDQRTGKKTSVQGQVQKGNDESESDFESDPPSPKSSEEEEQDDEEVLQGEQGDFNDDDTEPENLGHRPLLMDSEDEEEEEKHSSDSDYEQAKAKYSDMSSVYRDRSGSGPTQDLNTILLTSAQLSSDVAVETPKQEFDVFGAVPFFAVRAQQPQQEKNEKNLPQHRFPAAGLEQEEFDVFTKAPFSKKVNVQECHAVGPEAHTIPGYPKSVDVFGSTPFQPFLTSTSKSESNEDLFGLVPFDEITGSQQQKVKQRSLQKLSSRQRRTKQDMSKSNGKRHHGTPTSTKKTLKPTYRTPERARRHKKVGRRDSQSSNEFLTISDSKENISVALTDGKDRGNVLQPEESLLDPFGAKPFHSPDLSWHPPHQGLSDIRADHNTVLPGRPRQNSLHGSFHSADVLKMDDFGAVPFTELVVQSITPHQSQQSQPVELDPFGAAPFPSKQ
inactive: [1] 0.13 | [2] 0.115 | [3] -0.02 | [4] -0.053 | [5] 0.269 | [6] 0.023 | [7] -0.058 | [8] -0.044 | [9] 0.008 | [11] 0.071 | [12] 0.023 | [13] 0.088 | [14] 0.015 | [15] 0.183 | [16] 0.179 | [17] 0.064 | [18] -0.029 | [19] -0.069 | [20] -0.012
active: [10] 0.656

ACO2 (UniProt Q99798)
inactive: [1] 0.043 | [2] 0.037 | [3] 0.022 | [4] 0.046 | [5] -0.011 | [6] -0.115 | [7] 0.055 | [8] -0.023 | [9] -0.118 | [11] 0.005 | [12] -0.017 | [13] -0.107 | [14] -0.021 | [15] 0.016 | [16] -0.083 | [17] -0.034 | [18] 0.021 | [19] 0.027 | [20] -0.037
active: [10] -0.344

ATP6V1H (UniProt Q9UI12)
inactive: [1] -0.085 | [2] -0.093 | [3] 0.069 | [4] 0.098 | [5] 0.041 | [7] 0.012 | [8] 0.048 | [9] -0.026 | [10] -0.069 | [11] -0.047 | [12] -0.015 | [13] -0.065 | [14] 0.046 | [15] -0.016 | [16] -0.042 | [17] 0.016 | [18] 0.054 | [19] 0.016 | [20] -0.043
active: [6] -0.244

ARL1 (UniProt P40616)
Chain of UniProt P40616 (P40616 whole entry, looked up): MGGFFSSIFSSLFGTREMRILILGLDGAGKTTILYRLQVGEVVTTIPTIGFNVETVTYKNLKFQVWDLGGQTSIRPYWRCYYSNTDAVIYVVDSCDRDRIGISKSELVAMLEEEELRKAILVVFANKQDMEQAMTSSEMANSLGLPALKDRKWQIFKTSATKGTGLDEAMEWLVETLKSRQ
inactive: [1] 0.072 | [2] -0.113 | [3] 0.023 | [4] 0.028 | [5] 0.014 | [6] -0.05 | [7] 0.025 | [8] 0.032 | [9] -0.157 | [10] 0.059 | [11] 0.117 | [12] -0.049 | [13] -0.068 | [14] 0.031 | [15] -0.017 | [16] 0.03 | [17] -0.012 | [18] 0.058 | [19] 0.117 | [20] -0.178

AKAP8L (UniProt Q9ULX6)
Chain of UniProt Q9ULX6 (Q9ULX6 whole entry, looked up): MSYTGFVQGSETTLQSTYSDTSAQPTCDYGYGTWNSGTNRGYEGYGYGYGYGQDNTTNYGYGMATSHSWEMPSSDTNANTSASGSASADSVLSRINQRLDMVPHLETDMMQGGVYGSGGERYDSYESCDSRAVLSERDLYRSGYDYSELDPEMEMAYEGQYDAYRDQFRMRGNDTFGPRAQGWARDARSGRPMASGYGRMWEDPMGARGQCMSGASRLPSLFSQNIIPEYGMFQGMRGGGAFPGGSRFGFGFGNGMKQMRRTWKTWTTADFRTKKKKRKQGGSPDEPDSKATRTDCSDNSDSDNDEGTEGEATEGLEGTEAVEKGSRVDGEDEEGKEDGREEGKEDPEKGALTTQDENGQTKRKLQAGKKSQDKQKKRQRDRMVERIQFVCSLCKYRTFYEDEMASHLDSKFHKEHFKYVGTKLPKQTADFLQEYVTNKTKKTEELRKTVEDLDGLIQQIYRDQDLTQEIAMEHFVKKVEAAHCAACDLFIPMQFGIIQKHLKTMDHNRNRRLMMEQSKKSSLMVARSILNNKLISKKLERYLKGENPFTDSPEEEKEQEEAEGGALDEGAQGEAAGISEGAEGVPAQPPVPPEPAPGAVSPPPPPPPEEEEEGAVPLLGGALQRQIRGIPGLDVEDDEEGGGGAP
active: [2] -0.394 | [16] -0.477
inactive: [1] -0.14 | [3] 0.059 | [4] 0.072 | [5] -0.074 | [6] -0.039 | [7] 0.043 | [8] 0.101 | [9] 0.171 | [10] -0.25 | [11] -0.127 | [12] -0.203 | [13] -0.21 | [14] 0.055 | [15] -0.097 | [17] -0.008 | [18] 0.027 | [19] 0.025 | [20] 0.049

ALDH6A1 (UniProt Q02252)
Chain of UniProt Q02252 (Q02252 whole entry, looked up): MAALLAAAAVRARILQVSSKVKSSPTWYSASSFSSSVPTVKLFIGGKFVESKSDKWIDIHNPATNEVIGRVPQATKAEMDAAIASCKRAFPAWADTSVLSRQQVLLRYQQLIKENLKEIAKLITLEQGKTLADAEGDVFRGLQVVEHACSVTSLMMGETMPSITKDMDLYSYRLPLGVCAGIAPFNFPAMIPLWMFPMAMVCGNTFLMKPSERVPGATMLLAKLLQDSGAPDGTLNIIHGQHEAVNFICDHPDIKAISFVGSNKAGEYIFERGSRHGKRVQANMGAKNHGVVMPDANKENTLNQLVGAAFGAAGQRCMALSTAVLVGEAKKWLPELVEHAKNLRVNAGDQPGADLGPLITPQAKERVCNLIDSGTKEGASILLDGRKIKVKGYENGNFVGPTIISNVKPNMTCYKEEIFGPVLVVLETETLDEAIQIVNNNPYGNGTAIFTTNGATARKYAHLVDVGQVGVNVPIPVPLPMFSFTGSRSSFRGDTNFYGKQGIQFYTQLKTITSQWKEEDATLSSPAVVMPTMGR
inactive: [1] 0.06 | [2] -0.011 | [3] -0.059 | [4] 0 | [5] 0.028 | [6] -0.06 | [7] -0.033 | [8] 0.093 | [9] -0.068 | [10] -0.004 | [11] 0.031 | [12] 0.144 | [13] -0.098 | [14] 0.03 | [15] 0.021 | [16] -0.021 | [17] 0.021 | [18] -0.045 | [19] 0.024 | [20] -0.008

ATP7B (UniProt P35670)
Chain of UniProt P35670 (P35670 whole entry, looked up): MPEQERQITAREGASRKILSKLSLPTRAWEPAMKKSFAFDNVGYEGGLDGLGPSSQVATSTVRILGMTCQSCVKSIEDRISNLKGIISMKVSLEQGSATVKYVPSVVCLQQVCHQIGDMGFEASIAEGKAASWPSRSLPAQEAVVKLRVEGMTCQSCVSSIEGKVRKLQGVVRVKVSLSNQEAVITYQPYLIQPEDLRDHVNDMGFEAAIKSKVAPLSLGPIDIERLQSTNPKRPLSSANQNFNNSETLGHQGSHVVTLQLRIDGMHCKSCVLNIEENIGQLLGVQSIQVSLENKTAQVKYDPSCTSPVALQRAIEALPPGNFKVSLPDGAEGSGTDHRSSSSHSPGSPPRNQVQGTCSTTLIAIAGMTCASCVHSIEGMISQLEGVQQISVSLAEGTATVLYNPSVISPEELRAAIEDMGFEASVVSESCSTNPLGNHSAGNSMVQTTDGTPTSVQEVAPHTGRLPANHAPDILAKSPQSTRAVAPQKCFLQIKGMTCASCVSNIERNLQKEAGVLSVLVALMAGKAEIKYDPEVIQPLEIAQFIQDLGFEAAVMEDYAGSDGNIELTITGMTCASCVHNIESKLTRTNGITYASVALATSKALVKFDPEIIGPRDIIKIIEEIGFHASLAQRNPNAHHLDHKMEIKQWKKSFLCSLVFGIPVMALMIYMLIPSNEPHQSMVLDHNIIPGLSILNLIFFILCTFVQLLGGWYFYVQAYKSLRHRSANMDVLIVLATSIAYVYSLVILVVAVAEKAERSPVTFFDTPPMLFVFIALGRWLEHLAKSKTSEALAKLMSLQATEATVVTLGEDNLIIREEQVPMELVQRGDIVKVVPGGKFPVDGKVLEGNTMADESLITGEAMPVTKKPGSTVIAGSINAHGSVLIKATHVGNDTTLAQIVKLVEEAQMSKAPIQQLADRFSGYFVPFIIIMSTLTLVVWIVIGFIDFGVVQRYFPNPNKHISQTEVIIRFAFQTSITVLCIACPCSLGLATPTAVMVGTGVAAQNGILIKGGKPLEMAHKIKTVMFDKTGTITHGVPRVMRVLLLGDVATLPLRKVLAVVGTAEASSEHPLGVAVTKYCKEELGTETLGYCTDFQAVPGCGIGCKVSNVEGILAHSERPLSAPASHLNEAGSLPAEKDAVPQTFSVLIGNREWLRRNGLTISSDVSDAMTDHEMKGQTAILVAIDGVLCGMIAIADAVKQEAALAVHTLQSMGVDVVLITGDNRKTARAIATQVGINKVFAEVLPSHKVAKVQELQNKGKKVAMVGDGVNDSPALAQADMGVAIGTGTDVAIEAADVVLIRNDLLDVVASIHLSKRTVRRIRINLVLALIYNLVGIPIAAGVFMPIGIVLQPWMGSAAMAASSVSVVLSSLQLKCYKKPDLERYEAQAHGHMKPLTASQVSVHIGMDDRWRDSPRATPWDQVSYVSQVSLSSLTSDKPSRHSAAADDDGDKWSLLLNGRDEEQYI
inactive: [1] -0.03 | [2] -0.043 | [3] 0.06 | [4] 0.103 | [5] 0.061 | [6] -0.031 | [7] 0.024 | [8] 0.069 | [9] 0.034 | [10] 0.009 | [11] 0.069 | [12] 0.005 | [13] -0.085 | [14] 0.01 | [15] -0.019 | [16] -0.011 | [17] -0.044 | [18] 0.005 | [19] 0.052 | [20] -0.021

ADD3 (UniProt Q9UEY8)
inactive: [1] 0.098 | [2] 0.056 | [3] -0.024 | [4] 0.014 | [5] 0.01 | [6] 0.054 | [7] -0.03 | [8] -0.006 | [9] -0.056 | [10] -0.023 | [11] 0.032 | [12] -0.087 | [13] -0.068 | [14] -0.02 | [15] -0.005 | [16] -0.018 | [17] -0.013 | [18] -0.039 | [19] -0.003 | [20] 0.045

BECN1 (UniProt Q14457)
inactive: [1] 0.069 | [2] -0.003 | [3] 0.029 | [4] 0.07 | [5] 0.053 | [6] -0.107 | [7] -0.003 | [8] 0.013 | [9] 0.024 | [10] 0.009 | [11] 0.013 | [12] -0.038 | [13] -0.262 | [14] -0.065 | [15] -0.029 | [16] -0.054 | [17] -0.014 | [18] -0.013 | [19] 0.001 | [20] 0.018

ABHD17A isoform 2 (UniProt Q96GS6)
Chain of UniProt Q96GS6 (Q96GS6 whole entry, looked up): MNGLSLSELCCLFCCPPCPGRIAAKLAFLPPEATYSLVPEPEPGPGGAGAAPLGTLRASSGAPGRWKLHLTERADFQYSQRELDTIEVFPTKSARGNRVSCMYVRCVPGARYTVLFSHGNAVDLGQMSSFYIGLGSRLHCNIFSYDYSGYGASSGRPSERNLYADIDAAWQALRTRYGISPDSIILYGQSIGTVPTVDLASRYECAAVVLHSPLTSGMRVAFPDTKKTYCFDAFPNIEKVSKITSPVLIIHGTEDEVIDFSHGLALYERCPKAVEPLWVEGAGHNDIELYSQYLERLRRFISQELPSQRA
active: [10] -0.377 | [15] -0.595
inactive: [1] -0.072 | [2] -0.172 | [3] -0.084 | [4] -0.057 | [5] -0.058 | [6] -0.17 | [7] -0.067 | [8] 0.009 | [9] -0.015 | [11] 0.002 | [12] 0.01 | [13] 0.04 | [14] 0.065 | [16] -0.008 | [17] 0.017 | [18] -0.052 | [19] 0.104 | [20] 0.059
